# Measurements from article PMC4336329 (PLoS ONE, 2015).
# About 14,000 (4.5%) of roughly 310,000 compounds showed an effect of 50% or more. Effects have a minus sign here. The full list was thinned out, with strong results kept by preference.
# Molecular target: human ether-à-go-go-related gene (hERG) potassium channel (human, UniProt Q12809)
# Experiment: primary screen, population patch clamp on CHO cells stably expressing hERG; higher = less effect of the substance
# 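Also: peak tail current of the secondary pulse compared with the same well before compound.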
# Sequence of human ether-à-go-go-related gene (hERG) potassium channel (Q12809 whole entry, looked up): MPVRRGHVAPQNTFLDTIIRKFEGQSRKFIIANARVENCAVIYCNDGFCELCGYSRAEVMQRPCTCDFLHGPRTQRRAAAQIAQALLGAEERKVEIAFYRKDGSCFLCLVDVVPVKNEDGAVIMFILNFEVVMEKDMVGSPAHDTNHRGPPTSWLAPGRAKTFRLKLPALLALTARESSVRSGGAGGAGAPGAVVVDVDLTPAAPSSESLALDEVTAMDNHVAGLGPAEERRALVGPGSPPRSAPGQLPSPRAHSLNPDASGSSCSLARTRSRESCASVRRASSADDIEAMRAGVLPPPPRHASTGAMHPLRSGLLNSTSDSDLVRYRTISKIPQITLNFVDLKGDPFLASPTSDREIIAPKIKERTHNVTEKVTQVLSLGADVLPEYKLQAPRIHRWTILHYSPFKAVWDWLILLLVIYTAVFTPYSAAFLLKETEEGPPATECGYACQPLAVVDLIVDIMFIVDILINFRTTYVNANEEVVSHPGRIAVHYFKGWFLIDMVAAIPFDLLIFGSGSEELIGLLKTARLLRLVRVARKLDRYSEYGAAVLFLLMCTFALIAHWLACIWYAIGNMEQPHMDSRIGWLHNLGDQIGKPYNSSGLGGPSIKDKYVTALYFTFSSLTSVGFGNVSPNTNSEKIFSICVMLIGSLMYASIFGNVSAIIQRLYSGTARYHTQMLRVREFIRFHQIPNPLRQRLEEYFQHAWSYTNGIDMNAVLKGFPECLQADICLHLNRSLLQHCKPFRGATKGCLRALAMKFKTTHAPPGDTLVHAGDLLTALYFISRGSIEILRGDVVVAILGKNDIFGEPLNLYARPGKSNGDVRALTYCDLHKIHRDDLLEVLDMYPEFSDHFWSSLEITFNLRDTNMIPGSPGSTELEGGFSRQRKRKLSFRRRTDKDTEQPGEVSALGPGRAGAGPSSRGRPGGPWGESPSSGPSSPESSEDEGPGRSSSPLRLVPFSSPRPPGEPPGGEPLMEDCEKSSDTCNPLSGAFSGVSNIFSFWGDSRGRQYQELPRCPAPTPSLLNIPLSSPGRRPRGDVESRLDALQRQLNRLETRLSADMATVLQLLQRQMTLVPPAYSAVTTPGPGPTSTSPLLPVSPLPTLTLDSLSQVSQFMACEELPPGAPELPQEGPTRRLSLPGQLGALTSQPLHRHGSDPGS
row,SMILES,"hERG current change (%, negative = inhibition) at 10uM [%]"
1,CCC1C2CC3C4N(C)c5ccccc5C45CC(C2C5O)N3[C@@H]1O (stereo partly drawn),-28.5
2,C=CCN1C(=O)C2C(C(=O)NC3CCCC3)C3C=CC2(O3)C1C(=O)NC1CCCC1 (stereo not drawn),19
3,CN=C1S/C(=C\c2ccc(Cl)cc2)C(=O)N1C,27
4,COc1cccc(NC(=O)CN(C)CC(=O)c2c(N)n(Cc3ccccc3)c(=O)n(C)c2=O)c1,-8.12
5,O=C(COC(=O)c1ncc(Cl)c(Cl)c1Cl)NC(=O)c1ccccc1,14.9
6,CCCCCCN=C(CC)c1c(O)n(CCCC)c(=O)[nH]c1=O,-55.4
7,COc1ccccc1NC(=O)Cc1coc2cc(C)ccc12,-13.1
8,COc1ccccc1C(=O)Nc1ccnn1C1CCN(CCC(C)c2ccc(C)o2)CC1 (stereo not drawn),-80.8
9,NC(=O)CN(C/C=C/c1ccccc1)C/C=C/c1ccccc1,20.6
10,Cc1nc2c(C#N)cnn2c2c1CCNN2C,-1.38
11,Cc1cc(NCC2CCCCC2)nc2ccccc12,-42.7
12,Br.N=c1n(CC(=O)c2cccs2)c2ccccc2n1Cc1ccccc1,-48
13,O=C(CN1CCN(c2ccc(F)cc2)CC1)NCc1ccc(F)cc1,-43.9
14,Cc1nc(N2CCN(c3ccccn3)CC2)c2c(C)c(C(=O)Nc3ccc(F)cc3F)sc2n1,-57.9
15,Cc1ccccc1C(=O)NC(=S)N(C)C1CCCCC1,21.2
16,O=C(CN1C(=O)NC2(CCc3ccccc32)C1=O)NCc1ccccc1Cl (stereo not drawn),7.01
17,COc1ccc2cc(C)c(SCC(=O)Nc3cc(C)on3)nc2c1,6.5
18,COc1cc(C(=O)N(Cc2ccc(C)o2)C2CCS(=O)(=O)C2)cc(OC)c1OC (stereo not drawn),14.4
19,Cl.OC(c1ccccc1)(c1ccc(F)cc1)C(c1ccccc1)N1CCOCC1 (stereo not drawn),16.8
20,CCOc1cc(C(=O)NC2CC(C)(C)NC(C)(C)C2)cc(OCC)c1OCC,20
21,C=CCn1c(=O)c2ccccc2n2c(SCc3nc4ccccc4s3)nnc12,-34.4
22,CC(=O)n1cc([C@H]2C=C(C(=O)NCc3ccccc3)O[C@@H](OCc3ccc(CO)cc3)C2)c2ccccc21,15.6

row,SMILES,"hERG current change (%, negative = inhibition) at 10uM [%]"
1,COc1ccc(C(=O)O)cc1S(=O)(=O)NCc1cccnc1,19.4
2,COC(=O)C(C(C)C)N1CCc2c(C)nc3c(C#N)cnn3c21 (stereo not drawn),13.9
3,COc1ccc(NC(=O)c2ccc(-c3csc(C)n3)cc2)cc1,18.5
4,CCCc1cc(N2CCN(C(=O)c3ccco3)CC2)n2c(nc3ccccc32)c1C#N,-56.1
5,Cc1ccc(/C(N)=N/OC(=O)C(C)c2ccc([N+](=O)[O-])cc2)cc1 (stereo not drawn),-4.62
6,COc1ccc(CC(=O)NNC(=O)CN(C)S(=O)(=O)c2ccc(Cl)cc2)cc1OC,0.252
7,Cc1nc(-c2cccc(S(=O)(=O)N3CCCC(C)C3)c2)cs1 (stereo not drawn),-9.76
8,Cn1c(=O)n(CCc2ccccc2)c(=O)c2c1nc1n2CCCN1c1ccccc1,-20.7
9,Cc1ccc2oc(C(=O)NCCC3CCCCO3)c(C)c2c1 (stereo not drawn),-11.5
10,Cc1ccc(-c2nn(C)c(=O)c3ccccc23)cc1S(=O)(=O)N1CCCC1,-40.6
11,COC(=O)COc1cccc2c(=O)n(CC(=O)NCc3ccc(F)cc3)ccc12,1.82
12,O=C1CCC(C(=O)N2CCCC(C(=O)c3ccc4c5c(cccc35)CC4)C2)=NN1 (stereo not drawn),-17.9
13,N#Cc1c2c(nc(N)c1-c1ccccc1)CCCCC2,7.02
14,O=C(CSc1nnc(-c2cccnc2)n1CCc1ccccc1)NCc1ccccc1,-10.9
15,Clc1nc2sccn2c1/C=N/n1cnc2ccccc21,-10
16,O=C(c1ccc2c(c1)OCCO2)N1CCN(c2ccc([N+](=O)[O-])cc2)CC1,-47.1
17,O=C(N/C(=C\c1ccc(Br)cc1)C(=O)N1CCOCC1)c1ccc([N+](=O)[O-])cc1,-75.5
18,COc1ccc(CCNC(=O)C(=O)NCc2cccs2)cc1OC,8.95
19,CCN(CC)CCc1nc(-c2ccccc2)no1.O=C(O)CC(O)(CC(=O)O)C(=O)O,-10.6
20,CC(C(=O)N(C)Cc1ccccc1)N1CCN(C/C=C/c2ccccc2)CC1 (stereo not drawn),-78.9
21,CCC(CC)C(=O)Nc1cc(C)cc(C)c1,0.735
22,O=C(C1CC(=O)N(c2ccc(F)cc2)C1)N1CCN(c2ccccc2)CC1 (stereo not drawn),-58.3

row,SMILES,"hERG current change (%, negative = inhibition) at 10uM [%]"
1,COc1cccc(N2CCN(C(=O)CCc3nnc4ccc(N5CCCC5)nn34)CC2)c1,-28.7
2,c1ccc2c(c1)Cc1ccccc1O2,14.7
3,Cc1cc(OC(C)C(=O)NNC(=O)Nc2ccc(F)cc2F)cc(C)c1Cl (stereo not drawn),22.3
4,CCOC(=O)C(NC(=O)Nc1ccc(C(N)=O)cc1)(c1ccccc1)C(F)(F)F (stereo not drawn),-14.6
5,CCCCNC(=O)c1nn(-c2ccccc2OC)c(=O)c2ccccc12,-4.46
6,O=C(CSc1nnc(NC(=O)c2ccccc2F)s1)Nc1ccccc1F,30.9
7,COCCNc1oc(-c2ccc(C)cc2)nc1C#N,8.26
8,Cc1ccc(C(=O)Nc2nc3ccccc3c(=O)s2)cc1,15.9
9,O=C(Cc1ccccc1)N1CCN(C(=O)c2cccs2)CC1,6.2
10,COCCN(C(=O)c1csnn1)C(C(=O)NC1CCCCC1)c1ccccc1F (stereo not drawn),3.83
11,COc1ccccc1C1CC(c2cccc(NS(C)(=O)=O)c2)=NN1S(=O)(=O)c1ccccc1 (stereo not drawn),3.08
12,CCn1c(Cc2ccccc2)nnc1SCC(=O)OC(C)C,0.117
13,[Cl-].[NH3+]CCCn1c(C(=O)c2ccc(Cl)cc2)c2ccc(C(F)(F)F)cc2[n+]1[O-],-79.2
14,O=C(NCc1ccc2c(c1)OCO2)c1ccc(CS(=O)(=O)c2cccc(C(F)(F)F)c2)o1,-24.2
15,C[C@@H]1CN=C2N(CCNC(=O)CCC3CCCCC3)[C@H](Cc3ccc(O)cc3)CN21,-0.311
16,CC1CCCCN1C(=O)COC(=O)c1cc(-c2cccs2)nn1-c1ccccc1 (stereo not drawn),0.387
17,N/C(=N\OC(=O)CSc1ccccc1)c1ccncc1,0.55
18,CCN(CC)C(=O)CSc1nc(N)c(C#N)c(-c2cccs2)c1C#N,15.5
19,O=C(O)c1cc([N+](=O)[O-])ccc1N1CCCCC1,-1.28
20,Cc1cc2cc(CN(Cc3cccs3)C(=S)NCc3ccco3)c(=O)[nH]c2cc1C,-13.9
21,CC(C)C(NC(=O)c1ccco1)C(=O)NCC(c1ccco1)N1CCCCC1 (stereo not drawn),20
22,COc1cc2c(cc1OC)CN(C(=O)/C=C/c1cccc([N+](=O)[O-])c1)CC2,-31.2

row,SMILES,"hERG current change (%, negative = inhibition) at 10uM [%]"
1,CN(C)CCN(C(=O)C1=COCCO1)c1nc2ccc(Cl)cc2s1.Cl,-73.1
2,COc1ccc(NC(C)=O)cc1NC(=O)CN1CCN(C2c3ccccc3-c3ccccc32)CC1,3.55
3,CC1(C)CC(=O)C=C(Nc2ccccc2NC(=O)c2cnccn2)C1,-64.7
4,COc1ccc(CC(C)NCCC(c2ccccc2)c2ccccc2)cc1 (stereo not drawn),-71.5
5,COc1ccc([C@@H]2[C@@H]3C(=O)N(C(C)(C)C)C(=O)[C@@H]3[C@]3(Cc4ccc(Cl)cc4)C(=O)N(c4ccc(Br)cc4)C(=O)N23)cc1,2.7
6,Cc1ccc(C(=O)NCc2cccnc2)cc1S(=O)(=O)N1CCCCCC1,-65.7
7,CC(C)Cn1c(CCCNC(=O)c2ccc(F)cc2)nc2ccccc21,-50.3
8,Cc1cc(N2CCN(S(=O)(=O)c3ccccc3)CC2)c2ccccc2n1,-73.3
9,CC(C)C(=O)c1cn(CC(=O)O)c2ccccc12,8.27
10,O=C(c1ccccc1)N1CCN(c2ccccc2F)CC1,10.1
11,OC(CN1CCN(c2ncc(C(F)(F)F)cc2Cl)CC1)c1ccccc1 (stereo not drawn),-58
12,COc1ccc(C(=O)Nc2ccccc2N2CCOCC2)cc1S(=O)(=O)N1CCCC1,-24.5
13,CN(CCC#N)C(=O)COC(=O)c1ccccc1OCc1ccccc1Cl,1.72
14,O=C(C[n+]1ccccc1)N1c2ccccc2Sc2ccccc21.[Cl-],20.7
15,CCOc1ccc(NC(=O)C(C)NC(=O)c2ccccc2Cl)cc1S(=O)(=O)N1CCCC1 (stereo not drawn),-14.3
16,Cc1cc(=O)[nH]c(SCC(=O)Nc2ccc(S(=O)(=O)N3CCCCC3)cc2)n1,-6.37
17,CC(C)C[C@H]1CN=C(Nc2ccccc2)N1CC1CCCCCC1,-60.6
18,N#C/C(=N\Nc1cccc(C(F)(F)F)c1)C(=O)c1ccsc1,11.3
19,O=C(CN1CCC(NC(=O)Nc2ccc(F)cc2)CC1)Nc1ccccc1[N+](=O)[O-],-51
20,Cc1n[nH]c(=S)n1/N=C/c1ccc(Br)o1,12.5
21,CC(C)C(C(=O)Nc1ccc(S(=O)(=O)N2CCOCC2)cc1)N1C(=O)c2ccccc2C1=O (stereo not drawn),-16.2
